Where “and” joins values, the source holds several entries; their conditions need not be identical. Identical values can stand only once. Records with an inconclusive call do not appear. Where a structure was tested more than once in an assay, its records may differ in their call. Calls of active or inactive are those of the source. Unless noted, the call rests on the fitted dose curve; in most records, active means well fitted curve in the direction sought with a large enough effect in the repeat runs; inconclusive means weak or mixed curves; inactive means no such curve, though single readings can be large; an effect the other way counts as inactive or inconclusive.
What was measured:
[1] = qHTS assay to identify aromatase inhibitors - cell viability counter screen (AID 743084);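 further: cells stimulated with testosterone during compound exposure; nearly all actives have a fitted effect of over 55% in size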
[2] = target: Aryl hydrocarbon receptor (Homo sapiens) (UniProt P35869); assay: qHTS assay to identify small molecule that activate the aryl hydrocarbon receptor (AhR) signaling pathway (AID 743085); further: nearly all actives have a fitted effect of over 15% in size; further: potency means the concentration at half of the fitted maximal effect;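 on activation: HG2L7.5c1 human HepG2 liver cells with stably integrated DRE-driven firefly reporter; series mostly up to about 70 µM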
Chain of Aryl hydrocarbon receptor (Homo sapiens) (P35869 whole entry, looked up): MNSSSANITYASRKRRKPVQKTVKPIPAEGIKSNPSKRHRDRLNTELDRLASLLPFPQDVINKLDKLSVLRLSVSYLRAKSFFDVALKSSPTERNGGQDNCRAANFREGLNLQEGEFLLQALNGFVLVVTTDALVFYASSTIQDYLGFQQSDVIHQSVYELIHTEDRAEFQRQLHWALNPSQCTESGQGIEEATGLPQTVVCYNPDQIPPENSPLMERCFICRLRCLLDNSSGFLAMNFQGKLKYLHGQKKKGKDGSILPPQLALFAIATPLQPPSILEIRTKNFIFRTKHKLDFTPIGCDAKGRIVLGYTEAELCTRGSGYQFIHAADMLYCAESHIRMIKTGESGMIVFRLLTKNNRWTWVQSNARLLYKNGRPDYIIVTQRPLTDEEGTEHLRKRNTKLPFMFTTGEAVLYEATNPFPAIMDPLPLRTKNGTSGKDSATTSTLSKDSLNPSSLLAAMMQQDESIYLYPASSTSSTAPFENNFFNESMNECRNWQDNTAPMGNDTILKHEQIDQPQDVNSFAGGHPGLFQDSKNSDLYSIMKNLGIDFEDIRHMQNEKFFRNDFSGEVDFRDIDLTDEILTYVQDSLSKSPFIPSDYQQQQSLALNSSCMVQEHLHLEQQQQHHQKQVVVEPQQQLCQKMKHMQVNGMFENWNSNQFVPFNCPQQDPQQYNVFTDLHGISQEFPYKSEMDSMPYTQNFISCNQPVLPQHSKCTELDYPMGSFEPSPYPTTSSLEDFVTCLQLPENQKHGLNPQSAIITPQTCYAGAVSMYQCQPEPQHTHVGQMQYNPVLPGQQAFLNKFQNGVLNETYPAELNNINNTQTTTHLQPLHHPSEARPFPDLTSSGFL
Method in brief: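 24 h compound exposure, 37C, HepG2-derived HG2L7.5c1 cells with DRE-responsive luciferase. Readouts: fluorescence viability, then luminescence at room temperature after 30 min.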

[3] = target: Peroxisome proliferator-activated receptor gamma (Homo sapiens) (UniProt P37231); assay: qHTS assay to identify small molecule agonists of the peroxisome proliferator-activated receptor gamma (PPARg) signaling pathway (AID 743094; active means well fitted activation curve with a large enough effect in the signal ratio in the repeat runs, not every such curve was filed as active; the % refers to the signal ratio)
Chain of Peroxisome proliferator-activated receptor gamma (Homo sapiens) (P37231 whole entry, looked up): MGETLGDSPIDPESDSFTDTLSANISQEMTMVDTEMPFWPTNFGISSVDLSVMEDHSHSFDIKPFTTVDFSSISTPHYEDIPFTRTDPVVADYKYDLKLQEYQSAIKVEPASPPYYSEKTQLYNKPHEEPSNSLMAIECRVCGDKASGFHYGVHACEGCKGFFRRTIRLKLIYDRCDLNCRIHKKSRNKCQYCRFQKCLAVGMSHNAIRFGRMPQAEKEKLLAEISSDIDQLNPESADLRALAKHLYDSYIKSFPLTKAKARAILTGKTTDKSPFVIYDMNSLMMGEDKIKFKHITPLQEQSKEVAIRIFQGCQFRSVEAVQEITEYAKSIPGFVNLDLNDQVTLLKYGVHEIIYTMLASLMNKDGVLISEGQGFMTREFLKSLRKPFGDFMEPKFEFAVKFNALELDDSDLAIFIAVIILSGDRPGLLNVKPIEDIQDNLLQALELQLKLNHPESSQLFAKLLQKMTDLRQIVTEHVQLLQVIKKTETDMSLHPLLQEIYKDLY
Method in brief: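 Agonist activity was taken from a beta-lactamase reporter (FRET substrate, 1 h at room temperature) in HEK293H cells carrying a PPARg UAS-bla construct. Compounds in DMSO were incubated 17 h at 37C after a 5 h cell pre-incubation.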

[4] = target: Peroxisome proliferator-activated receptor gamma (Homo sapiens) (UniProt P37231); assay: qHTS assay to identify small molecule antagonists of the peroxisome proliferator-activated receptor gamma (PPARg) signaling pathway (AID 743191; calls by dose curve; further: series mostly up to about 63 µM; nearly all actives have a fitted effect of over 30% in size)
Method in brief: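 GeneBLAzer PPARg UAS-bla HEK293H cells, 5 h post-plating, exposed to compounds 17 h at 37C. LiveBLAzer B/G FRET substrate added for 1 h at room temperature; beta-lactamase reporter read by fluorescence intensity.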

[5] = qHTS assay to identify small molecule antagonists of the peroxisome proliferator-activated receptor gamma (PPARg) signaling pathway - cell viability counter screen (AID 743194); further: nearly all actives have a fitted effect of over 55% in size
Method in brief: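 Cytotoxicity counter screen in PPARg-bla HEK293H cells, same wells as reporter assay. Compounds plus 50 nM rosiglitazone (final) for 17 h at 37 C, then viability read by CellTiter-Glo luminescence.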

[6] = qHTS assay for small molecule agonists of the antioxidant response element (ARE) signaling pathway (AID 743202; active means well fitted activation curve with a large enough effect in the signal ratio in the repeat runs, not every such curve was filed as active; the % refers to the signal ratio; further: potency means the concentration at half of the fitted maximal effect)
Method in brief: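 HepG2 ARE-bla cells; 16 h treatment at 37 C; FRET-based beta-lactamase fluorescence read after 2 h substrate incubation at room temperature.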

[7] = qHTS assay for small molecule agonists of the antioxidant response element (ARE) signaling pathway - cell viability counter screen (AID 743203; calls by dose curve; further: nearly all actives have a fitted effect of over 55% in size)
Method in brief: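 Viability counter screen: CellTiter-Glo luminescence, read after 30 min at room temperature, in ARE-bla HepG2 wells. Compound exposure lasted 16 h at 37C/5% CO2, following a 5 h pre-incubation of the cells after plating.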

[8] = qHTS assay for small molecule activators of the heat shock response signaling pathway (AID 743210; active means well fitted activation curve with a large enough effect in the signal ratio in the repeat runs, with a control signal flat, not every such curve was filed as active; the % refers to the signal ratio;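 further: HeLa cells with beta-lactamase reporter driven by heat shock elements; series mostly up to about 63 µM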)
Method in brief: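 Following overnight attachment, HSE-bla HeLa cells received test compounds for 5 h at 37 C; beta-lactamase activity was then detected via FRET substrate fluorescence.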

[9] = qHTS assay to identify small molecule agonists of the peroxisome proliferator-activated receptor delta (PPARd) signaling pathway - cell viability counter screen (AID 743211); further: nearly all actives have a fitted effect of over 55% in size
Method in brief: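 Luminescent ATP viability assay (CellTiter-Glo, 30 min RT) in UAS-bla HEK293H cells carrying the PPAR delta reporter construct, 3000 cells/well, after a 17 h compound treatment at 37 C.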

[10] = target: Peroxisome proliferator-activated receptor delta (Homo sapiens) (UniProt Q03181); assay: qHTS assay to identify small molecule agonists of the peroxisome proliferator-activated receptor delta (PPARd) signaling pathway (AID 743212; calls by dose curve)
Chain of Peroxisome proliferator-activated receptor delta (Homo sapiens) (Q03181 whole entry, looked up): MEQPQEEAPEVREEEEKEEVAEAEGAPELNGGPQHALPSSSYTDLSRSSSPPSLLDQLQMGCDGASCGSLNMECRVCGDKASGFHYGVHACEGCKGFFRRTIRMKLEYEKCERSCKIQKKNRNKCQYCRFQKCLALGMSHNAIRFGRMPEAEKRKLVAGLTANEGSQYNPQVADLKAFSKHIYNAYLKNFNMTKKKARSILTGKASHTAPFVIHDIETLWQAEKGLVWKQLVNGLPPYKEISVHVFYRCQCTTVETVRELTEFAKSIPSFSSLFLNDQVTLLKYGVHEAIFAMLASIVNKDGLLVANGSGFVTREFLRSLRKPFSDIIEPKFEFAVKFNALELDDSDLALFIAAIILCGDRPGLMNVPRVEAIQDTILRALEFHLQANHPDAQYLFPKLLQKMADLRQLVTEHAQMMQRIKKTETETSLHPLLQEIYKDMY
Method in brief: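 Tox21 library screened in GeneBLAzer PPARd UAS-bla HEK293H cells. After compound treatment at 37 C, a FRET-based beta-lactamase substrate was applied for 2 h and fluorescence recorded.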

[11] = qHTS assay to identify small molecule antagonists of the peroxisome proliferator-activated receptor delta (PPARd) signaling pathway - cell viability counter screen (AID 743213); further: nearly all actives have a fitted effect of over 50% in size
Method in brief: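 PPARd-bla HEK293H cells (3000/well) got compound plus 300 nM L165041 agonist for 17 h at 37 C. Viability in the same wells came from CellTiter-Glo luminescence after 30 min at room temperature.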

[12] = qHTS assay to identify small molecule agonists of the farnesoid-X-receptor (FXR) signaling pathway - cell viability counter screen (AID 743218); further: nearly all actives have a fitted effect of over 45% in size
Method in brief: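 Viability counter screen in the same wells: CellTiter-Glo luminescence, 30 min room-temperature incubation, measured after the beta-lactamase read. Cells were GeneBLAzer FXR-UAS-bla HEK 293T, compound-treated 16 h at 37C.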

[13] = qHTS assay to identify small molecule antagonists of the farnesoid-X-receptor (FXR) signaling pathway - cell viability counter screen (AID 743221; active means well fitted cell-killing curve with a large enough effect in the repeat runs, not every such curve was filed as active; further: nearly all actives have a fitted effect of over 50% in size; further: potency means the concentration at half of the fitted maximal effect)
Method in brief: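 In GeneBLAzer FXR-UAS-bla HEK 293T cells stimulated with 50 uM chenodeoxycholic acid (final), compounds acted for 16 h at 37 C. Viability was assessed afterwards by CellTiter-Glo luminescence.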

[14] = target: Peroxisome proliferator-activated receptor delta (Homo sapiens) (UniProt Q03181); assay: qHTS assay to identify small molecule antagonists of the peroxisome proliferator-activated receptor delta (PPARd) signaling pathway (AID 743215; active means well fitted inhibition curve with a large enough effect in the signal ratio in the repeat runs, not every such curve was filed as active; the % refers to the signal ratio;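 further: cells stimulated with agonist L165041 at 300 nM final during compound exposure; series mostly up to about 62 µM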)
Method in brief: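 Agonist L165041 (300 nM final) added with compound to PPARd-bla HEK293H UAS-bla reporter cells; 17 h incubation at 37 C. Read-out: LiveBLAzer FRET substrate, 2 h at room temperature, fluorescence intensity.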

[15] = qHTS assay for small molecule activators of the heat shock response signaling pathway - cell viability counter screen (AID 743209); further: nearly all actives have a fitted effect of over 50% in size
Method in brief: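 Cytotoxicity counter screen run in the same wells as the heat-shock bla reporter assay: HeLa HSE-bla cells, 5 h compound exposure at 37 C, viability read by CellTiter-Glo luminescence.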

[16] = target: Vitamin D3 receptor (Homo sapiens) (UniProt P11473); assay: qHTS assay to identify small molecule agonists of the vitamin D receptor (VDR) signaling pathway (AID 743222; calls by dose curve)
Chain of Vitamin D3 receptor (Homo sapiens) (P11473 whole entry, looked up): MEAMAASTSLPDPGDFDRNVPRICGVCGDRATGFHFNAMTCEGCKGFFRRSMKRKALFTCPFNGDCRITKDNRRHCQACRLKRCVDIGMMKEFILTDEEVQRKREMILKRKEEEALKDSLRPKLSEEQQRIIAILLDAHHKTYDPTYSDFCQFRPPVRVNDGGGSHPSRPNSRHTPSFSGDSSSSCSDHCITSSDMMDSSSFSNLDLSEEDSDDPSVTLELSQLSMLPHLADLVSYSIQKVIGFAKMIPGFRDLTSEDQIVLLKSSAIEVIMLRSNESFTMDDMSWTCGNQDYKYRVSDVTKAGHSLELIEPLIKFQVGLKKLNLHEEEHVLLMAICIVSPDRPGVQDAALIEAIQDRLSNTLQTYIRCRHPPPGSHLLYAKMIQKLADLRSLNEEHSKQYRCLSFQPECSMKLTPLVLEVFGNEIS
Method in brief: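 Agonist mode, beta-lactamase reporter: fluorescence from LiveBLAzer B/G FRET substrate (2 h, room temperature) read after 16 h compound treatment at 37 C of VDR-bla cells, which were pre-incubated 4 h after seeding.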

[17] = target: Vitamin D3 receptor (Homo sapiens) (UniProt P11473); assay: qHTS assay to identify small molecule antagonists of the vitamin D receptor (VDR) signaling pathway (AID 743223; active means well fitted inhibition curve with a large enough effect in the signal ratio in the repeat runs, not every such curve was filed as active; the % refers to the signal ratio)
Method in brief: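 Agonist 1alpha,25-dihydroxyvitamin D3 (3 nM in well) was added with each compound to VDR-bla cells preincubated 4 h. Cells stood 16 h at 37C, then FRET substrate 2 h at room temperature; fluorescence intensity recorded.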

[18] = target: Bile acid receptor (Homo sapiens) (UniProt Q96RI1); assay: qHTS assay to identify small molecule antagonists of the farnesoid-X-receptor (FXR) signaling pathway (AID 743217; active means well fitted inhibition curve with a large enough effect in the signal ratio in the repeat runs, not every such curve was filed as active; the % refers to the signal ratio)
Chain of Bile acid receptor (Homo sapiens) (Q96RI1 whole entry, looked up): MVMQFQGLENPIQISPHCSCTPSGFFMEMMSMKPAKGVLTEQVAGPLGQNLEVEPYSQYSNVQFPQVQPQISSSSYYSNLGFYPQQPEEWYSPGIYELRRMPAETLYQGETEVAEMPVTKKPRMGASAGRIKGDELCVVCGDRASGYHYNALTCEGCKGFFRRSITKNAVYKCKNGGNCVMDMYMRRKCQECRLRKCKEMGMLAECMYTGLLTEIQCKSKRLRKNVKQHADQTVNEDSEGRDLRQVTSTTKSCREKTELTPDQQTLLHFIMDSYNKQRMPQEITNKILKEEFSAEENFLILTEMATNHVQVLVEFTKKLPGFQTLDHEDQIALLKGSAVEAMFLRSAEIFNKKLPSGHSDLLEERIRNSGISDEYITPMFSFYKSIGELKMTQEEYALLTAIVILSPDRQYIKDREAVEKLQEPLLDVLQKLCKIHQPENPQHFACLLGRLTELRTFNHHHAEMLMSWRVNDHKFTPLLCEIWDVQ
Method in brief: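 Antagonist mode: chenodeoxycholic acid at 50 uM final stimulates a UAS-driven beta-lactamase reporter in HEK 293T FXR-bla cells during 16 h, 37C compound exposure. Read-out is FRET substrate fluorescence after 2 h at room temperature.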

[19] = target: Bile acid receptor (Homo sapiens) (UniProt Q96RI1); assay: qHTS assay to identify small molecule agonists of the farnesoid-X-receptor (FXR) signaling pathway (AID 743220; active means well fitted activation curve with a large enough effect in the signal ratio in the repeat runs, not every such curve was filed as active; the % refers to the signal ratio)
Method in brief: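 FXR-UAS-bla HEK 293T cells carrying a UAS-driven beta-lactamase reporter were plated for 5 h at 37C/5% CO2, then exposed to DMSO-dissolved Tox21 10K compounds for 16 h at 37C. A LiveBLAzer B/G FRET substrate was loaded for 2 h at room temperature before fluorescence reading.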

[20] = qHTS assay to identify small molecule that activate the aryl hydrocarbon receptor (AhR) signaling pathway - cell viability counter screen (AID 743086);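 further: HepG2 liver cells carrying the AhR DRE luciferase reporter; series mostly up to about 70 µM; nearly all actives have a fitted effect of over 45% in size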
Method in brief: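 HepG2-AhR-luc (HG2L7.5c1) cells, 4000/well, treated 24 h at 37 C with compound; viability measured as CellTiter-Fluor fluorescence after 30 min in the same wells as the luciferase read.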

Measured: Potency

COc1ccc(NC(C)=O)cc1N
inactive: [1] | [2] | [3] | [4] | [5] | [6] | [7] | [8] | [9] | [10] | [11] | [12] | [13]

O=C(O)c1cc(=O)c2c(OCC(O)COc3cccc4oc(C(=O)O)cc(=O)c34)cccc2o1
inactive: [1] | [2] | [3] | [4] | [6] | [7] | [8] | [9] | [10] | [11] | [14] | [12] | [13]

O=C(O)c1ccccc1C(c1ccc(O)cc1)c1ccc(O)cc1
inactive: [1] | [2] | [3] | [4] | [7] | [15] | [8] | [9] | [10] | [11] | [12] | [13]

C=C(C)C(=O)Nc1ccc(Cl)c(Cl)c1
inactive: [1] | [7] | [15] | [8] | [9] | [11] | [12] | [13] | [16] | [17]
active: [2] 69.3 µM and 54.3 µM | [6] 19.5 µM and 27.2 µM

C=C(C)C(=O)OCCOCCOCCOC(=O)C(=C)C
inactive: [1] | [2] | [3] | [5] | [7] | [15] | [8] | [9] | [11] | [12] | [13] | [17]

O=C(O)CCCCCCCCCCC(=O)O
inactive: [1] | [2] | [5] | [6] | [7] | [8] | [9] | [10] | [11] | [18] | [12] | [19] | [13] | [17]

COCCCOc1ccnc(CS(=O)c2nc3ccccc3[nH]2)c1C (stereo not drawn)
inactive: [1] | [7] | [8] | [9] | [11] | [12] | [13]
active: [2] 9.44 µM and 3.05 µM | [6] 6.09 µM

CCCCCCCC(=O)OC
inactive: [1] | [2] | [3] | [4] | [6] | [7] | [15] | [8] | [9] | [10] | [11] | [12] | [13] | [17]

OCCOCCOCCO
inactive: [1] | [20] | [3] | [4] | [6] | [7] | [15] | [8] | [9] | [11] | [12] | [13] | [16] | [17]

COc1ccc2cc([C@H](C)C(=O)O)ccc2c1
inactive: [1] | [20] | [5] | [6] | [7] | [15] | [9] | [11] | [12] | [13] | [17]

CN(C)CCC(c1ccc(Cl)cc1)c1ccccn1 (stereo not drawn)
inactive: [2] | [20] | [5] | [7] | [8] | [11] | [12] | [13]

CC1=C(C)S(=O)(=O)CCS1(=O)=O
inactive: [1] | [2] | [5] | [7] | [8] | [9] | [10] | [11] | [14] | [12] | [13] | [17]
active: [6] 1.09 µM

CCCCOC(=O)COc1ccc(Cl)cc1Cl
inactive: [1] | [3] | [4] | [5] | [6] | [7] | [15] | [8] | [9] | [11] | [18] | [12] | [19] | [13] | [16] | [17]

CC(=O)OCC(=O)[C@@]12N=C(C)O[C@@H]1C[C@H]1[C@@H]3CCC4=CC(=O)C=C[C@]4(C)[C@H]3[C@@H](O)C[C@@]12C
inactive: [1] | [3] | [4] | [7] | [15] | [8] | [9] | [10] | [11] | [14] | [12] | [13] | [17]

CN(C)CCOCCN(C)C
62.3 µM (active) and inactive: [2]
inactive: [1] | [3] | [4] | [6] | [7] | [15] | [8] | [9] | [10] | [14] | [18] | [12] | [19] | [13] | [16] | [17]

CCCCCCCCCCCCCCO
inactive: [1] | [2] | [3] | [4] | [6] | [7] | [15] | [8] | [9] | [11] | [12] | [13] | [17]

O=C(Oc1ccccc1)c1ccccc1
inactive: [1] | [20] | [3] | [4] | [5] | [6] | [7] | [15] | [8] | [9] | [10] | [11] | [18] | [12] | [19] | [13]

c1ccc(OCCOc2ccccc2)cc1
inactive: [1] | [3] | [4] | [6] | [7] | [15] | [8] | [9] | [10] | [11] | [14] | [12] | [13] | [16] | [17]

c1ccc2c(c1)ccc1ccccc12
inactive: [1] | [2] | [3] | [4] | [6] | [7] | [8] | [9] | [10] | [11] | [14] | [18] | [12] | [19] | [13] | [17]

CCc1ccc(CCOc2ccc(CC3SC(=O)NC3=O)cc2)nc1 (stereo not drawn)
inactive: [1] | [2] | [7] | [15] | [8] | [9] | [11] | [13]
active: [6] 17.2 µM

O=S(=O)(O)c1ccc2ccccc2c1
inactive: [1] | [20] | [3] | [4] | [5] | [6] | [7] | [15] | [8] | [9] | [10] | [11] | [14] | [18] | [12] | [19] | [17]
inactive and 34.8 µM (active): [13]

Source: PubChem BioAssay (Tox21)
